The values that follow come from ChEMBL document CHEMBL3988442, “University of Dundee, Small-Polar-MMV Screening Library” (2021).

Hit rate of the full screen: of about 48,000 compounds, about 13,000 (27%) showed an effect of 50% or more. The list shows a part of the results.

The assay deals with Wolbachia pipientis. As to the kind of experiment: Anti-Wolbachia Cell-Based Screen. Type of assay: functional. More on the design: scale not given: in the data most compounds retested in dose-response had high values. As to conditions: 5 µM.
As for `COc1cccc(CC(=O)N2CCc3ncnc(NCCO)c3CC2)c1`, the “Percent Effect” value is listed as -0.2896%.
For the compound `O=C(Nc1cc(C(F)(F)F)ccc1Cl)c1ccc(N2CCCC2)nn1`, the “Percent Effect” value is on record as 13.93%.
The result for `COCC1CN(C(=O)Cc2ccc(F)cc2)Cc2ccnn2C1` (stereo unspecified) reads 27.63%; that for `COc1cccc(CNC(CN2CCN(C)CC2)c2ccccc2)c1` (stereo unspecified), -4.654%.
Under `CN(C)CCNc1c(-c2ccccc2)c(=O)c1=O` stands 102.6%; under `Cc1cc(C(=O)N2CCN(Cn3cc(Cl)cn3)CC2)on1`, 0.1609%; under `CC(C)Cc1nc(CSCC(=O)N2CCC(C)CC2)no1`, 4.489%.
The result for `O=C(NC1CC1)[C@@H]1CCO[C@@H]2CCN(CCc3ccccc3)C[C@@H]21.O=C(O)C(F)(F)F` reads 121.8%; that for `Cn1cc(-c2nc(CN3CCn4c(nnc4C4CC4)C3)cs2)cn1`, -10.47%; that for `Clc1cnccc1NCc1cccc(COC2CCOCC2)c1`, -32.94%.
For the compound `Nc1nc(CCC(=O)N2CCOC(CC3CCCCC3)C2)cs1` (stereo unspecified), the “Percent Effect” value is -4.495%.
In the case of `CC(=O)N1CCCN(CCCSc2ccccc2Cl)CC1`, the “Percent Effect” value was -4.168%.
For the compound `CC(C)n1c2ccccc2c2c1cc(C(=O)N(C)C)n2C(=O)N(C)C`, the “Percent Effect” value was determined as 90.72%.
For the compound `CN(C)C(=O)CN1C[C@@H]2CC[C@H](C1)N(Cc1c(F)cccc1Cl)C2`, the “Percent Effect” value was -24.65%.
For `NC(=O)COc1cccc(CN2CCCC2c2ccc[nH]2)c1` (stereo unspecified), the “Percent Effect” value amounted to 11.28%.
As to `O=C(c1cn(-c2ccccc2Cl)nn1)N1CCSCC1`, the “Percent Effect” value is 139.5%.
The result for `CC(C)n1ccnc1C1CCCN(c2cncc(N(C)C)n2)C1` (stereo unspecified) reads 9.354%; that for `CC(C)c1nsc(N2CCOC3(CCCC3)C2)n1`, -27.55%.
As for `COc1ccc([C@@H]2CN(c3cc(OC)nc(N)n3)C[C@H]2N(C)C)cc1`, the “Percent Effect” value was -18.13%.
As to `CC(=O)N1CCC(NC(=O)CN2CCCc3c(C)ccc(F)c32)CC1`, the “Percent Effect” value is on record as 97.89%.
Under `CCc1nc(CN2CCCN(C(=O)c3ccccc3)CC2)cs1` stands 5.45%; under `O=C1[C@H]2CC[C@H](CN(c3ncnc4ccsc34)C2)N1CC1CC1`, 70.25%.
`Cc1cc(C)n(CC2CCCCN2C(=O)c2ccc3c(c2)OCO3)n1` (stereo unspecified): the “Percent Effect” value came out at -4.429%.
On to `CC(C)N1CCc2ncn(C(C)C)c2C1C(=O)NCCN1CCCC1` (stereo unspecified), for which the “Percent Effect” value is -11.46%.
With `Cn1cc(C2=NOC(C(=O)NC3(c4ccccc4)CCCC3)C2)cn1` (stereo unspecified), the “Percent Effect” value stood at 117.7%.
With `CC(=O)N1CC[C@@H]2CN(Cc3cccc(Cl)c3)S(=O)(=O)[C@@H]2CC1`, the “Percent Effect” value came out at -7.404%.
For the compound `COCc1ccc(CNc2cnn(C(C)(C)C)c(=O)c2Cl)cc1`, the “Percent Effect” value is reported as 2.959%.
The result for `O=C(CN1CCc2cncnc2C1)NCCOc1ccccc1` reads -0.7298%; that for `O=C(c1ccc2c(c1)CCCC2)N1CCCC(n2cncn2)C1` (stereo unspecified), 100.2%; that for `CCN(CC)c1ncc(Cl)c(C(=O)NC2CC2)n1`, -2.852%.
Regarding `CC(C)Cc1cc(C(=O)NCCc2nnc(N)s2)n(C)n1`, the “Percent Effect” value is on record as 6.947%.
As for `COCCCNS(=O)(=O)c1cc(Br)sc1C`, the “Percent Effect” value is given as 2.901%.
In the case of `O=c1[nH]c(N2CCOCC2)nc2c1CN(Cc1cccnc1)CC2`, the “Percent Effect” value came out at 111.6%.
With `O=c1cc2c(nn1CN1CCOCC1)CCC2`, the “Percent Effect” value worked out at 1.556%.
Regarding `CCS(=O)(=O)c1ccc2oc([C@H]3CCN(Cc4ccccc4)C3)nc2c1`, the “Percent Effect” value is listed as -9.259%.
The result for `CN(C)C(=O)[C@@H]1CCO[C@@H]2CCN(c3ncccn3)C[C@H]21` reads 1.087%; that for `CCn1ncc(S(=O)(=O)N[C@@H]2CC[C@@H](n3ccnc3C)[C@@H]2O)c1C`, 115.7%; that for `CCn1c(=O)nc2n1C(=O)N(c1cccc(Cl)c1)C2`, 5.675%.
Take `Cc1cc(C2CCCN(CCCS(=O)(=O)c3ccccc3)C2)n[nH]1` (stereo unspecified): the “Percent Effect” value is given as -3.796%.
As for `CCOc1ccc(CN2CCC3(CC2)CNC(=O)C3)cn1`, the “Percent Effect” value amounted to -1.206%.
In the case of `COCc1cnc2n1CCN(S(=O)(=O)N(C)C)C2C` (stereo unspecified), the “Percent Effect” value is listed as 6.284%.
With `CC(NCCn1cccn1)c1ccccc1Cl` (stereo unspecified), the “Percent Effect” value is 12.43%.
As to `CCC(=O)N1CCCC1c1csc(Nc2cnccn2)n1` (stereo unspecified), the “Percent Effect” value worked out at 122%.
Take `CC1CCN(CC(O)Cn2cnc3ccc(Cl)cc3c2=O)CC1` (stereo unspecified): the “Percent Effect” value is on record as -0.72%.
As for `NS(=O)(=O)CCNC(=O)c1nnn(-c2ccccc2)c1C1CC1`, the “Percent Effect” value stood at -6.368%.
Regarding `COc1ccc(CNC[C@H]2Cn3ccnc3CO2)cn1`, the “Percent Effect” value was -7.877%.
Turning to `CCC(CO)N(Cc1ccco1)C(=O)c1ccccc1NC` (stereo unspecified), the “Percent Effect” value is listed as -1.044%.
`CCCOCCN1CCC2(CC1)CC(=O)N(Cc1cc(F)cc(F)c1)C2`: the “Percent Effect” value is 102.6%.
Consider `COc1cccc(CNCc2c(C(C)C)nn(C)c2N(C)C)c1OC`, for which the “Percent Effect” value is recorded as -9.439%.
The result for `O=C(NC1CC1)c1cc(NC(=O)N2CCOCC2)ccc1Cl` reads -10.77%; that for `N#Cc1ccc(SCCC(=O)O)cc1`, -2.439%; that for `CN(Cc1ccccc1)C(=O)CCN1C[C@H](C2CC2)[C@@H](N(C)C)C1`, 117.2%.
Under `O[C@H]1[C@H](NCCc2cnccn2)c2ccccc2C12CCNCC2` stands 1.46%; under `CS(=O)(=O)N1CCC(c2nc3ccc(-c4cccc(F)c4)cn3n2)CC1`, 121.7%.
With `COC(=O)C1CN(Cc2cc(F)ccc2Br)CCO1` (stereo unspecified), the “Percent Effect” value is given as -7.364%.
As to `CC(C)(C)NC(=O)Cn1nc(C2CC2)cc(C(F)(F)F)c1=O`, the “Percent Effect” value is reported as -6.94%.
Under `CNC(=O)[C@H]1C[C@@H]2CN(S(=O)(=O)c3ccc(C)c(F)c3)C[C@@H]2N1C.O=C(O)C(F)(F)F` stands -6.907%; under `COc1ccc(COCC(O)CN(C)c2ccc(C)cc2C)cc1` (stereo unspecified), 10.8%.
For `O=C(C[C@H]1[C@H]2CN(c3ncccn3)C[C@@H]12)Nc1cccnc1.O=C(O)C(F)(F)F.O=C(O)C(F)(F)F`, the “Percent Effect” value is given as -0.113%.
For `CN1C(=O)CCCC12CCCN(C(=O)c1ccc3c(c1)OCO3)C2` (stereo unspecified), the “Percent Effect” value is 103.5%.
Turning to `CN(C)CCn1nc(C2CCN(Cc3ccccc3)C2)c2cccnc21` (stereo unspecified), the “Percent Effect” value was determined as 91.7%.
The result for `CCn1c(CN2CCC(O)(C(=O)OC)CC2)nc2c(F)cccc21` reads -8.235%; that for `O=C(Cn1nc2c(cc1=O)CCCC2)N[C@@H](Cc1ccccc1)C(=O)O`, 3.393%.
`NC(=O)C1CCN(C(=O)c2cc(S(=O)(=O)N3CCCCC3)cs2)CC1`: the “Percent Effect” value was found to be 2.088%.
As for `CC(Cc1ccccc1F)NC(=O)CCc1nc(-c2nnc[nH]2)no1` (stereo unspecified), the “Percent Effect” value was 5.01%.
Under `CCn1c(C2CCN(Cc3cc(C)n(NC(C)=O)c3C)CC2)n[nH]c1=O` stands 1.026%; under `Cc1ccc(NC(=O)N2CCOC(C)(c3cnn(C)c3)C2)c(C)c1` (stereo unspecified), 16.86%; under `CCN1CC(NC(=O)Nc2nc(C)n(C(C)C)n2)CC1=O` (stereo unspecified), -13.6%.
For `CCOC1CCN(C(=O)c2c(Cl)c3ccccc3n2C)CC1`, the “Percent Effect” value is listed as 4.018%.
Under `CN1C(=O)CCCC12CCCN(C(=O)c1ccoc1)C2` (stereo unspecified) stands 102.5%; under `CCCc1ccc(S(=O)(=O)NCCNC(=O)c2ccoc2)cc1`, -13.27%.
For the compound `COCCn1c2c(ccc1=O)CCN(C(=O)NC1CC1)CC2`, the “Percent Effect” value turned out to be 105.3%.
On to `CCc1ccc(CNC(=O)CCc2nnc(-c3ccc(C)s3)o2)nc1`, for which the “Percent Effect” value is 18.56%.
For the compound `COc1cccc(Cn2ncc(N(C)CCc3ccccc3)cc2=O)c1`, the “Percent Effect” value is recorded as -17.12%.
Turning to `Cc1ccc(CN2CCC3(CCN(Cc4ccncc4)CC3)CC2)cc1`, the “Percent Effect” value is reported as -6.544%.
The result for `Cc1nc(CCCNC(=O)C2CC(=O)N(C3CCCC3)C2)sc1C` (stereo unspecified) reads -46.61%; that for `COc1cccc2c1N(CC(=O)Nc1ccc(Br)cn1)CCC2`, -18.77%.
Regarding `CCCn1cc(Cl)c(C(=O)N2C[C@H]3C[C@H](OC)C[C@H]3C2)n1`, the “Percent Effect” value is given as 128.4%.
In the case of `CC(C)N1CCCn2nc(C(=O)NCc3ccccc3F)cc2C1`, the “Percent Effect” value was found to be -19.91%.
Regarding `Cc1nc(CN2CCC3(CCCN(C(=O)c4cnccn4)C3)C2)cs1.O=C(O)C(F)(F)F` (stereo unspecified), the “Percent Effect” value is reported as -5.513%.
Consider `COCCN1Cc2ccccc2C2(CCN(S(C)(=O)=O)CC2)C1`, for which the “Percent Effect” value is 109.9%.
In the case of `Cc1cnc(C(=O)N2C[C@H]3CN(Cc4nccs4)C[C@H]3C2)cn1`, the “Percent Effect” value amounted to 103.8%.
The result for `COC1(CNS(=O)(=O)c2ccccc2Br)CCSC1` (stereo unspecified) reads -11.32%.
On to `CCCc1cc(C(=O)N2CCC3(CCCN(CCOC)C3=O)C2)cs1` (stereo unspecified), for which the “Percent Effect” value was 13.33%.
Under `C[C@H](NC(=O)c1cnc(-c2ccccc2)nc1O)C(N)=O` stands -2.731%; under `Cc1occc1C(=O)N1Cc2nccn2CC(CN2CCOCC2)C1.O=C(O)C(F)(F)F` (stereo unspecified), -15.88%.
`CCOCc1ncn2c1CN(C(=O)Nc1ccc(CC)cc1)CC2`: the “Percent Effect” value is given as 108%.
Regarding `CN(C)CCNC(=O)Cc1cccc(I)c1`, the “Percent Effect” value is listed as 13.6%.
Consider `Cc1nc(C2CCCN(C(=O)c3scnc3C)C2)no1` (stereo unspecified), for which the “Percent Effect” value is -0.5479%.
Turning to `CN(C)C(=O)[C@@H]1CCO[C@@H]2CCN(CCc3ccccc3)C[C@@H]21.O=C(O)C(F)(F)F`, the “Percent Effect” value is reported as 0.9995%.
`CCN(CC)CCCC(C)NC(=O)c1ccccc1-n1cccn1` (stereo unspecified): the “Percent Effect” value is given as 7.306%.
In the case of `CN(Cc1nnc2ccccn12)C(=O)CC1CCCCC1`, the “Percent Effect” value was found to be -9.634%.
Turning to `CN(C)c1ccc(NC(=O)N2CCCCCC2c2ccncc2)cn1` (stereo unspecified), the “Percent Effect” value is given as 0.3778%.
For `O=C(c1ccc[nH]1)N1CCN(C(c2ccccc2)C(F)(F)F)CC1` (stereo unspecified), the “Percent Effect” value is reported as -1.01%.
The result for `O=C(O)c1csc(S(=O)(=O)N2CCCc3cccc(OC(F)F)c32)c1` reads -29.54%.
As to `Cc1nc(CN2CCCC2c2noc(C(C)C)n2)oc1C` (stereo unspecified), the “Percent Effect” value is on record as 98.12%.
The result for `CNC(=O)c1ccc(-n2c(COCC(=O)O)nc3c(C)cccc32)o1` reads -7.772%; that for `CCN(Cc1cnc(-c2ccccn2)nc1)C1CCS(=O)(=O)C1` (stereo unspecified), -5.567%; that for `CC(C)(C)CC(=O)N1CCc2sccc2C1`, -0.9665%.
Turning to `CCc1ccc(CN2CCC3(CCCN(C(=O)N(C)C)C3)C2)o1` (stereo unspecified), the “Percent Effect” value worked out at 2.362%.
For the compound `Cc1cc(C)c(CNC(=O)NCc2nnc3n2CCC3)c(=O)[nH]1`, the “Percent Effect” value is on record as 8.689%.
